A selection: hits, their analogues and other compounds. The true share with any hit is near 32%.
CYP2C19 activ: increases human CYP2C19 enzyme activity. P33261. activation factor at 5 µM. AID 1025. 96,000 tested, under 10 active. recombinant CYP2C19, luciferin-H EGE luminescence; active compounds read high; 0 = fully inhibited enzyme, 1 = untreated enzyme;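 active = activation factor of at least 2 at 5 µM in the primary screen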;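 note: 0 = wells with 2.5 mM tranylcypromine and 1 = vehicle-only wells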
CYP2C9 inh: human CYP2C9 inhibition; P11712; CYP2C9 Supersomes, luciferin-H conversion, luminescence; inhibition, % at 5 µM; actives 20% (n = 96,000);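 active = blocking of liver enzyme CYP2C9 beyond about 50% at 5 µM, limit read from the data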
Target sequence (P11712 whole entry, looked up): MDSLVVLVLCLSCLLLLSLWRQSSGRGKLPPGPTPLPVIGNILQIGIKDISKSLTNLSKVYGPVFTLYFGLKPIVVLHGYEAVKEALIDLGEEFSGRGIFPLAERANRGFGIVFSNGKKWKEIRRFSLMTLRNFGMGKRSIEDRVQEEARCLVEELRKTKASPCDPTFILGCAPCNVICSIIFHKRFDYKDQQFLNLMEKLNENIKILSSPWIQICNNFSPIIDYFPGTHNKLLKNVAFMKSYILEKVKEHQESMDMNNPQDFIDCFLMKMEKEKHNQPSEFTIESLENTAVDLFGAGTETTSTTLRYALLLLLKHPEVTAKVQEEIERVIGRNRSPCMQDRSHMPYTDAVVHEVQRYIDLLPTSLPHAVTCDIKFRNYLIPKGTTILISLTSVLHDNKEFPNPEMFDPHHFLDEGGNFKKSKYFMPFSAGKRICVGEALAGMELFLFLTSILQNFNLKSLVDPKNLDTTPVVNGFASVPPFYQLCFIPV
CYP2C9 activ: CYP2C9 (human) activation; actives 1.4% (n = 96,000); P11712; activation factor at 5 µM; AID 1024; recombinant CYP2C9, luciferin-H conversion, luminescence; active compounds read high; factor 1 = untreated enzyme, 0 = blocked;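 active = activation factor of 2 or more for CYP2C9 at a 5 µM dose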;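 note: 0 = sulfaphenazole-blocked wells and 1 = vehicle-only wells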
PostGolgi yeast: growth inhibition of a yeast mutant, post-Golgi transport screen | post-Golgi transport phenotypic cell assay | inhibition, % at 10 µM | actives 0.9% (n = 98,000);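 note: yeast cells grown in 1536-well plates; yeast grown about 18 h at 30C before absorbance read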
CYP2C19 inhib: inhibitors of human CYP2C19. P33261. CYP2C19 Supersomes, luciferin-H EGE luminescence, 30 min. inhibition, % at 5 µM. actives 21% (n = 96,000). AID 778;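 active = CYP2C19 inhibition above a set limit at 5 µM in the primary screen, cut at about 50% in these data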;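 note: plate controls were negative control wells for no effect and 2.5 mM tranylcypromine positive control for full effect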
PostGolgi ctrl: growth of the yeast control strain, post-Golgi counter-screen; efflux-deficient yeast background strain, growth absorbance A615, 16 h; inhibition, % at 10 µM; actives 5% (n = 98,000); AID 738
* marks the source's active call; other numbers are inactive results; / = no result given. Cut-off read from the data, not from the text of the source, unless noted: active = inhibition above about 30%; inactive = the rest.

SMILES	CYP2C19 activ	CYP2C9 inh	CYP2C9 activ	PostGolgi yeast	CYP2C19 inhib	PostGolgi ctrl
CC(C)C(NC(=O)OCc1ccccc1)C(=O)OCC(=O)N1CCCCC1 (stereo not given)	0.5	26	0.7	-7	46	12
COc1cccc(N2CCN(C(=S)NCCc3ccccc3)CC2)c1	0.9	8	0.9	-8	5	-2
Cc1ccc(C(=O)N2CCN(c3cc(=O)[nH]nc3-c3ccccc3)CC2)cc1	1	-8	1.1	-9	0	1
O=C(Nc1ccc(Cl)cc1)NC1CCCC1Cc1ccco1 (stereo not given)	0.6	65*	0.3	4	38	22
COc1cc(OC)cc(-c2nc(N)n[nH]2)c1	0.5	13	0.9	-6	52*	8
O=C(C1CCC(CNc2c(N3CCOCC3)c(=O)c2=O)CC1)N1CCN(c2ccccc2)CC1 (stereo not given)	1.1	-1	1	-2	-13	5
Cc1c(C2(O)C(=O)Nc3ccc(F)cc32)c(=O)n(-c2ccccc2)n1C (stereo not given)	1.2	26	0.7	-7	-22	-1
C[C@@]12CC(=O)NC1N(C(=O)c1ccccc1)C(c1ccccc1OC(=O)c1ccccc1)C2 (stereo not given in full)	0.6	32	0.7	6	40	-6
O=C(NCCCN1CCN(CCCNC(=O)c2ccccc2F)CC1)c1ccccc1F	1.1	-31	1.3	3	-14	16
COCCn1c(SCC(=O)Nc2ncc(Cl)c(C)c2Cl)nc2ccccc21	0.1	47	0.5	13	93*	9
CCOc1cc(CNc2ccc3c(c2)OCCO3)cc(Br)c1OC	0.1	84*	0.2	-7	94*	2
CCN1CCn2c3c(c4cc(C)ccc42)CCCC31 (stereo not given)	0.5	52*	0.5	12	54*	1
COc1cc(Cn2c(N)c(C#N)c3nc4ccccc4nc32)cc(OC)c1	1.1	56*	0.4	3	-6	0
CC(=O)c1coc2c1cc(O)c1ccccc12	0.7	9	0.9	-3	27	10
Cc1cc(NC(=O)CCC(=O)N(CC(=O)NC2CCCC2)Cc2ccccc2Cl)no1	0.6	58*	0.4	-2	41	-7
COC(=O)c1cc(Br)c(=O)n(-c2ccccc2OC)c1	0.9	-22	1.2	15	14	11
Cc1nc2ccccc2c(=O)n1NC(=O)c1c(O)c2ccccc2n(C)c1=O	0.9	3	1	/	13	/
CC(=O)NCCn1c(SCc2cc(F)ccc2F)nc2ccccc2c1=O	0.2	99*	0	3	76*	3
COCCN(CCOC)c1ncc(Cl)c(C(=O)c2c(C)cc3ccccn23)n1	0.1	-59	1.6	-6	90*	23
COc1ccc(S(=O)(=O)Nc2ccccc2C(F)(F)F)cc1	0.2	21	0.8	-6	78*	10
CCOc1ccccc1N1CCN(CC(O)COc2ccc3c(C)cc(=O)oc3c2)CC1 (stereo not given)	0.8	15	0.9	8	20	-3
CCCn1nnnc1SCC(=O)c1ccc2c(c1)OCCO2	0.4	37	0.6	-2	65*	-4
Cc1ccc(C2CN(C)C3(C(=O)Nc4ccccc43)C23COc2ccccc2C3=O)cc1 (stereo not given)	0.6	45	0.6	-5	44	80*
Cc1cccc(CN2CCN(C(=O)c3ccccc3F)CC2)c1	0	68*	0.3	-1	99*	3
CC(C)c1ccccc1-n1c(SCC(=O)N2CCN(c3ccccc3)CC2)nnc1-c1cccnc1	0.5	56*	0.4	15	55*	24
SMILES	CYP2C19 activ	CYP2C9 inh	CYP2C9 activ	PostGolgi yeast	CYP2C19 inhib	PostGolgi ctrl
CCCC12CN3CC(C)(CN(C1)C3c1ccc(OC(C)C)cc1)C2=O (stereo not given)	1	16	0.8	-6	2	11
O=C(O)c1nc(N2CCCC2)ncc1Cl	1	6	0.9	1	1	-11
COc1ccc(OC)c(/C=N/NC(=O)CC2C(=O)NN=C2C)c1 (stereo not given)	1.1	-5	1	-2	-11	3
CC(=O)c1c(C)nn(CCC(=O)O)c1C	1	-5	1.1	10	-3	14
Cc1ccc(CCNC(=O)C2CCN(S(=O)(=O)c3c(C)nn(C)c3C)CC2)cc1	0.8	-37	1.4	-2	15	23
Cc1ccc(C(=O)O)cc1S(=O)(=O)N1CCCC1	1.1	-1	1	-5	-12	4
CCS(=O)(=O)N1CCN(c2c(Cl)cccc2[N+](=O)[O-])CC1	0.5	40	0.6	-4	52*	5
CCOC(=O)c1ccc(NC(=O)NCc2ccncc2)cc1	0.8	73*	0.3	-23	24	7
COc1ccc(NC(=O)N2c3ccccc3CC2C)cc1OC (stereo not given)	0.6	66*	0.3	-1	44	10
COc1ccc(S(=O)(=O)NCc2ccncc2)cc1OC	0	25	0.7	-1	100*	11
c1ccc(-c2nc(-c3ccncc3)no2)cc1	0.1	23	0.8	4	94*	10
Nc1n[nH]c2c1C1(CCCCC1)Cc1ccccc1-2	0.4	33	0.7	2	58*	42*
COc1ccc(C2=Nn3c(nnc3C3CCCCC3)SC2)cc1OC	0.4	72*	0.3	-5	64*	2
COc1ccc(OC)c(C2=NOC(C(=O)Nc3cc(C)nn3-c3ccccc3)C2)c1 (stereo not given)	0.6	17	0.8	-3	43	41*
CCNc1nc(NC(C)C)nc(Oc2ccc(OCCOc3ccccc3)nn2)n1	0.6	42	0.6	-11	44	16
COc1ccccc1Oc1cc(C#N)c(C#N)cc1-n1nnc2ccccc21	1	13	0.9	-4	-1	30*
O=C(CCS(=O)(=O)c1ccc(Br)s1)N1CCc2ccccc21	0.8	-48	1.5	6	24	10
O=S(=O)(c1ccc2c(c1)OCCO2)N1CCC(n2cnc3cc(F)ccc32)CC1	0.2	43	0.6	-8	78*	17
CCOC(=O)N1CCN(Cc2nc(N)nc(Nc3ccc(OC)cc3)n2)CC1	0.8	34	0.7	12	23	1
CCn1c2ccccc2c2cc(/C=N/NC(=O)c3ccccc3)ccc21	0.3	8	0.9	-8	73*	28
CCOC(=O)Cc1csc(NC(=O)CS(=O)(=O)Cc2ccccc2)n1	0.8	49	0.5	7	20	1
CCOc1cc(/C=N/O)cc(Cl)c1OC	0.9	-8	1.1	-10	6	17
COc1cc(-c2nc3cnccn3c2Nc2ccccc2)ccc1O	0.6	51*	0.5	7	42	20
CCOc1cc(CNCCO)c(Cl)cc1OCC(=O)NCCc1ccccc1	0.4	14	0.9	8	58*	0
